The source made the active and inactive calls. The calls were made as follows: active = hit-call score of the fitted dose curve at least 0.9, where 1 is the maximum; inactive = score below 0.9.
read-out: Transforming growth factor beta 1 (TGFb1), TGFB1 (gene 7040); test: BSK_KF3CT_TGFb1: BioMAP Diversity Plus: KF3CT Assay for Transforming growth factor beta 1 (TGFb1) Biomarker Activity (AID 2283072); details: primary human keratinocytes with fibroblasts; actives raise or lower the signal
In short: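 ELISA quantifies TGF-b1 at 24 h post-dose in a primary human skin co-culture of keratinocytes and fibroblasts, with gain or loss judged against DMSO. Parallel SRB total-protein staining flags overt cytotoxicity.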

Row | Compound | outcome
1 | CC1(C)C(=O)N(Cl)C(=O)N1Cl | inactive
2 | CCCCN1C(=O)[C@@H]([C@H](O)C2CCCCC2)NC(=O)C12CCN(Cc1ccc(Oc3ccc(C(=O)O)cc3)cc1)CC2 | inactive
3 | Nc1ccn([C@@H]2O[C@H](CO)[C@@H](O)[C@@H]2O)c(=O)n1 | inactive
4 | c1ccc2cc3ccccc3cc2c1 | inactive
5 | Cc1nccn1-c1ccc(Sc2cccc(C3(C(N)=O)CCOCC3)c2)cc1 | inactive
6 | CCn1nc(C)c2c1C(=O)NCC(c1ccc(O)cc1)=N2 | inactive
7 | CCCCCCCCN(C)C | inactive
8 | CCCCCCOC(=O)CC(CC(=O)OCCCCCC)(OC(=O)CCC)C(=O)OCCCCCC | inactive
9 | O=S(=O)(O)c1ccc(N=Nc2c(O)ccc3cc(S(=O)(=O)O)ccc23)cc1 | inactive
10 | COc1cc(C(C)C)c2c(c1)S(=O)(=O)N(COc1cc(=O)n3cccc(OCCN4CCCCC4)c3n1)C2=O | inactive
11 | CCc1cccc(CC)c1N | inactive
12 | NC(=O)NN=Cc1ccc([N+](=O)[O-])o1 | inactive
13 | OCCOCCOCCO | inactive
14 | Cc1ccc(S(=O)(=O)NC(=O)NN2CCCCCC2)cc1 | inactive
15 | OC(CCl)CCl | inactive
16 | Cn1cc[nH]c1=S | inactive
17 | CNC(C)=O | inactive
18 | O=C(O)c1ccc2c(c1)nc(C(=O)NC1CCN(C3CC3)CC1)n2Cc1cc(-c2ccc(Cl)s2)on1 | inactive
19 | CCCOc1ccc(S(=O)(=O)N2CCN(CC)CC2)cc1-c1nc2c(CC)n(Cc3ccccn3)nc2c(=O)[nH]1 | inactive
20 | c1ccc(C(O[C@@H]2CCCN(CCc3ccc4c(c3)OCO4)C2)c2ccccc2)cc1 | inactive
21 | OCC(CO)(CO)CO | inactive
22 | Cc1cccc(O)c1C | inactive
23 | c1ccc2c(c1)-c1cccc3c1c-2cc1ccccc13 | inactive
24 | OCc1ccccc1 | inactive
25 | S=P(N1CC1)(N1CC1)N1CC1 | inactive
26 | COS(C)(=O)=O | inactive
27 | OC[C@H]1O[C@@H]2O[C@H]3[C@H](O)[C@@H](O)[C@@H](O[C@H]4[C@H](O)[C@@H](O)[C@@H](O[C@H]5[C@H](O)[C@@H](O)[C@@H](O[C@H]6[C@H](O)[C@@H](O)[C@@H](O[C@H]7[C@H](O)[C@@H](O)[C@@H](O[C@H]1[C@H](O)[C@H]2O)O[C@@H]7CO)O[C@@H]6CO)O[C@@H]5CO)O[C@@H]4CO)O[C@@H]3CO | inactive

read-out: C-C motif chemokine 2 (Homo sapiens) (UniProt P13500); test: BSK_KF3CT_MCP1: BioMAP Diversity Plus: KF3CT Assay for Monocyte Chemoattractant Protein 1 (MCP1/CCL2) Biomarker Activity (AID 2283073); details: primary human keratinocytes with fibroblasts; actives raise or lower the signal
In short: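 KF3CT skin co-culture (keratinocytes/foreskin fibroblasts), 24 h post-dose; MCP-1 by ELISA; gain/loss of signal fit bidirectionally vs DMSO baseline.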

Row | Compound | outcome | AC50
28 | CC1(C)C(=O)N(Cl)C(=O)N1Cl | inactive | 
29 | CCCCN1C(=O)[C@@H]([C@H](O)C2CCCCC2)NC(=O)C12CCN(Cc1ccc(Oc3ccc(C(=O)O)cc3)cc1)CC2 | inactive | 
30 | Nc1ccn([C@@H]2O[C@H](CO)[C@@H](O)[C@@H]2O)c(=O)n1 | inactive | 
31 | c1ccc2cc3ccccc3cc2c1 | inactive | 
32 | Cc1nccn1-c1ccc(Sc2cccc(C3(C(N)=O)CCOCC3)c2)cc1 | inactive | 
33 | CCn1nc(C)c2c1C(=O)NCC(c1ccc(O)cc1)=N2 | inactive | 
34 | CCCCCCCCN(C)C | inactive | 
35 | CCCCCCOC(=O)CC(CC(=O)OCCCCCC)(OC(=O)CCC)C(=O)OCCCCCC | inactive | 
36 | O=S(=O)(O)c1ccc(N=Nc2c(O)ccc3cc(S(=O)(=O)O)ccc23)cc1 | inactive | 
37 | COc1cc(C(C)C)c2c(c1)S(=O)(=O)N(COc1cc(=O)n3cccc(OCCN4CCCCC4)c3n1)C2=O |  | 2.78 µM (active)
38 | CCc1cccc(CC)c1N | inactive | 
39 | NC(=O)NN=Cc1ccc([N+](=O)[O-])o1 | inactive | 
40 | OCCOCCOCCO | inactive | 
41 | Cc1ccc(S(=O)(=O)NC(=O)NN2CCCCCC2)cc1 | inactive | 
42 | OC(CCl)CCl | inactive | 
43 | Cn1cc[nH]c1=S | inactive | 
44 | CNC(C)=O | inactive | 
45 | O=C(O)c1ccc2c(c1)nc(C(=O)NC1CCN(C3CC3)CC1)n2Cc1cc(-c2ccc(Cl)s2)on1 | inactive | 
46 | CCCOc1ccc(S(=O)(=O)N2CCN(CC)CC2)cc1-c1nc2c(CC)n(Cc3ccccn3)nc2c(=O)[nH]1 | inactive | 
47 | c1ccc(C(O[C@@H]2CCCN(CCc3ccc4c(c3)OCO4)C2)c2ccccc2)cc1 | inactive | 
48 | OCC(CO)(CO)CO | inactive | 
49 | Cc1cccc(O)c1C | inactive | 
50 | c1ccc2c(c1)-c1cccc3c1c-2cc1ccccc13 | inactive | 
51 | OCc1ccccc1 | inactive | 
52 | S=P(N1CC1)(N1CC1)N1CC1 | inactive | 
53 | COS(C)(=O)=O | inactive | 
54 | OC[C@H]1O[C@@H]2O[C@H]3[C@H](O)[C@@H](O)[C@@H](O[C@H]4[C@H](O)[C@@H](O)[C@@H](O[C@H]5[C@H](O)[C@@H](O)[C@@H](O[C@H]6[C@H](O)[C@@H](O)[C@@H](O[C@H]7[C@H](O)[C@@H](O)[C@@H](O[C@H]1[C@H](O)[C@H]2O)O[C@@H]7CO)O[C@@H]6CO)O[C@@H]5CO)O[C@@H]4CO)O[C@@H]3CO | inactive | 

read-out: Matrix Metallopeptidase 9 (MMP9), MMP9 (gene 4318); test: BSK_KF3CT_MMP9: BioMAP Diversity Plus: KF3CT Assay for Matrix Metallopeptidase 9 (MMP9) Biomarker Activity (AID 2283074); details: primary human keratinocytes with fibroblasts; actives raise or lower the signal;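 as to AC50: MMP9 protein level quantified by ELISA in the co-culture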
In short: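 MMP-9 quantified by ELISA after 24 h chemical treatment of primary human skin keratinocyte/fibroblast co-cultures; gain or loss fitted against DMSO, with parallel SRB staining (0.1% SRB, 560 nm) for overt cytotoxicity.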

Row | Compound | outcome | AC50
55 | CC1(C)C(=O)N(Cl)C(=O)N1Cl | inactive | 
56 | CCCCN1C(=O)[C@@H]([C@H](O)C2CCCCC2)NC(=O)C12CCN(Cc1ccc(Oc3ccc(C(=O)O)cc3)cc1)CC2 | inactive | 
57 | Nc1ccn([C@@H]2O[C@H](CO)[C@@H](O)[C@@H]2O)c(=O)n1 | inactive | 
58 | c1ccc2cc3ccccc3cc2c1 | inactive | 
59 | Cc1nccn1-c1ccc(Sc2cccc(C3(C(N)=O)CCOCC3)c2)cc1 |  | 20 µM (active)
60 | CCn1nc(C)c2c1C(=O)NCC(c1ccc(O)cc1)=N2 | inactive | 
61 | CCCCCCCCN(C)C | inactive | 
62 | CCCCCCOC(=O)CC(CC(=O)OCCCCCC)(OC(=O)CCC)C(=O)OCCCCCC | inactive | 
63 | O=S(=O)(O)c1ccc(N=Nc2c(O)ccc3cc(S(=O)(=O)O)ccc23)cc1 | inactive | 
64 | COc1cc(C(C)C)c2c(c1)S(=O)(=O)N(COc1cc(=O)n3cccc(OCCN4CCCCC4)c3n1)C2=O |  | 7.75 µM (active)
65 | CCc1cccc(CC)c1N | inactive | 
66 | NC(=O)NN=Cc1ccc([N+](=O)[O-])o1 | inactive | 
67 | OCCOCCOCCO | inactive | 
68 | Cc1ccc(S(=O)(=O)NC(=O)NN2CCCCCC2)cc1 | inactive | 
69 | OC(CCl)CCl | inactive | 
70 | Cn1cc[nH]c1=S | inactive | 
71 | CNC(C)=O | inactive | 
72 | O=C(O)c1ccc2c(c1)nc(C(=O)NC1CCN(C3CC3)CC1)n2Cc1cc(-c2ccc(Cl)s2)on1 | inactive | 
73 | CCCOc1ccc(S(=O)(=O)N2CCN(CC)CC2)cc1-c1nc2c(CC)n(Cc3ccccn3)nc2c(=O)[nH]1 | inactive | 
74 | c1ccc(C(O[C@@H]2CCCN(CCc3ccc4c(c3)OCO4)C2)c2ccccc2)cc1 |  | 32.2 µM (active)
75 | OCC(CO)(CO)CO | inactive | 
76 | Cc1cccc(O)c1C | inactive | 
77 | c1ccc2c(c1)-c1cccc3c1c-2cc1ccccc13 | inactive | 
78 | OCc1ccccc1 | inactive | 
79 | S=P(N1CC1)(N1CC1)N1CC1 | inactive | 
80 | COS(C)(=O)=O | inactive | 
81 | OC[C@H]1O[C@@H]2O[C@H]3[C@H](O)[C@@H](O)[C@@H](O[C@H]4[C@H](O)[C@@H](O)[C@@H](O[C@H]5[C@H](O)[C@@H](O)[C@@H](O[C@H]6[C@H](O)[C@@H](O)[C@@H](O[C@H]7[C@H](O)[C@@H](O)[C@@H](O[C@H]1[C@H](O)[C@H]2O)O[C@@H]7CO)O[C@@H]6CO)O[C@@H]5CO)O[C@@H]4CO)O[C@@H]3CO | inactive | 

— PubChem BioAssay (EPA / NIEHS)
